{
  "source": "PubChem BioAssay (EPA / NIEHS)",
  "note": "Where “and” joins values, the source holds several entries; their conditions need not be identical. Identical values can stand only once. Inconclusive results are not listed. Calls of active or inactive are those of the source. The calls were made as follows: active = hit-call score of the fitted dose curve at least 0.9, where 1 is the maximum; inconclusive = response in the unintended direction; inactive = score below 0.9.",
  "data": [
    {"experiment": "Tanguay_ZF_120hpf_YSE_legacy: (Legacy) Oregon State University Tanguay Lab 120 Hour Post-fertilization zebrafish Assay for Yolk Sac Edema (AID 2283634);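 as to AC50: actives raise the incidence of yolk sac edema above the DMSO baseline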", "experimental": "Tanguay_ZF_120hpf_legacy is a whole embryo, multiplexed endpoint assay using zebrafish larvae exposed for 120 hours post fertilization on a 96-well plate.Tanguay_ZF_120hpf_YSE_legacy is one of one assay component(s) measured or calculated from the Tanguay_ZF_120hpf_legacy assay. It is designed to make measurements of zebrafish development as detected with brightfield microscopy of developing zebrafish embryos.Data from the assay component Tanguay_ZF_120hpf_YSE_legacy was analyzed into 1 assay endpoints. This assay endpoint, Tanguay_ZF_120hpf_YSE_legacy, was analyzed in the positive analysis fitting direction relative to DMSO as the negative control and baseline of activity. Using a type of morphology reporter, gain-of-signal activity can be used to understand changes in developmentals as they relate to the whole embryo. To generalize the intended target to other relatable targets, this assay endpoint is annotated to the zebrafish development intended target family, where the subfamily is extra-embryonic membrane development.\nZebrafish husbandry: Tropical 5D wild-type adult zebrafish were housed in at an approximate density of 1000 per 100 gallon tank at the Sinnhuber Aquatic Research Laboratory, Oregon State University, Corvallis, OR. Each tank was kept at standard laboratory conditions of 28C on a 14-h light/10-h dark photoperiod in fish water consisting of reverse osmosis water supplemented with a commercially available salt (Instant Ocean). Spawning funnels were placed into the tanks the night prior, and embryos were collected and staged. To increase bioavailability, the chorion was enzymatically removed using pronase (63.6mg/ml, >/= 3.5U/mg, Sigma-Aldrich: P5147) at 4 hours post fertilization (hpf) using a custom automated dechorionator.Chemical exposures: Six hpf dechorionated embryos were placed 1 embryo per well in a 96-well plate prefilled with 90 ul of EM using automated embryo placement systems (AEPS). Ten microliters of each row of dilution plate 2 was added to 2 exposure plates. The final DMSO concentration used was 0.64% (vol/vol). Thirty-two embryos were also exposed to 5uM trimethyltin chloride (positive control). Plates were sealed to prevent evaporation and foil covered to reduce light exposure and kept in a 28C incubator. Embryos were statically exposed until 120 hpf. At 24 hpf, embryos were assessed for photomotor response using a custom photomotor response analysis tool (PRAT) and for developmental toxicity endpoints (MO24: mortality at 24 hpf, DP: developmental progression, SM: spontaneous movement, and NC: notochord distortion). At 120 hpf, locomotor activity was measured using Viewpoint Zebralab and assessed for 18 endpoints. Zebrafish acquisition and analysis program (ZAAP), a custom program designed to inventory, acquire, and manage zebrafish data, was used to collect developmental endpoints as either present or absent (i.e., binary responses were recorded). If mortality occurred for an embryo (at either 24 or 120 hpf), the non-mortality endpoints were not measured.", "values": [
      {"smiles": "O=C(O)c1ccccc1", "outcome": "inactive"},
      {"smiles": "CCCCC(CC)CN1C(=O)C2C3C=CC(C3)C2C1=O", "note": "(stereo not given)", "outcome": "inactive"},
      {"smiles": "CSC(=O)c1cccc2nnsc12", "outcome": "inactive"},
      {"smiles": "CC(C)CCCCCCc1ccc(O)cc1", "outcome": "inactive"},
      {"smiles": "CCC(C)OC(=O)N1CCCCC1CCO", "note": "(stereo not given)", "outcome": "inactive"},
      {"smiles": "CCOC(=O)C(C)Oc1ccc(Oc2nc3ccc(Cl)cc3o2)cc1", "note": "(stereo not given)", "outcome": "inactive"},
      {"smiles": "OB(O)O", "outcome": "inactive"},
      {"smiles": "CCCN(CCC)c1c([N+](=O)[O-])cc(C(F)(F)F)c(N)c1[N+](=O)[O-]", "outcome": "inactive"},
      {"smiles": "CCCOC(=O)c1ccc(C(=O)OCCC)nc1", "AC50": "1.17 µM (active)"},
      {"smiles": "CCOC(=O)C(C)Oc1ccc(Oc2cnc3cc(Cl)ccc3n2)cc1", "note": "(stereo not given)", "outcome": "inactive"},
      {"smiles": "CCCCCCC(C)OC(=O)COc1nc(F)c(Cl)c(N)c1Cl", "note": "(stereo not given)", "outcome": "inactive"},
      {"smiles": "C=CCOC(Cn1ccnc1)c1ccc(Cl)cc1Cl", "note": "(stereo not given)", "AC50": "1.46 µM (active)"},
      {"smiles": "O=C(c1ccc(O)cc1O)c1ccc(O)cc1O", "outcome": "inactive"},
      {"smiles": "CC(C)(C)[C@@H](O)[C@@H](Cc1ccc(Cl)cc1)n1cncn1", "AC50": "36.1 µM (active)"},
      {"smiles": "CCOC(=O)COc1cc(-n2ncc(C(F)(F)F)c(C)c2=O)c(F)cc1Cl", "outcome": "inactive"},
      {"smiles": "CN(C)C(=O)Nc1ccc(Cl)c(Cl)c1", "outcome": "inactive"},
      {"smiles": "CCN(CC)C(=O)c1cccc(C)c1", "outcome": "inactive"},
      {"smiles": "CCCN(CCC)C(=O)SCC", "outcome": "inactive"},
      {"smiles": "CC(C)(c1ccc(O)cc1)c1ccc(O)cc1", "AC50": "41.7 µM (active) and 25.2 µM (active) and 38.1 µM (active)"},
      {"smiles": "CCCCOC(=O)C(C)Oc1ccc(Oc2ccc(C(F)(F)F)cn2)cc1", "note": "(stereo not given)", "outcome": "inactive"},
      {"smiles": "CCCCCOC(=O)COc1cc(N2C(=O)C3=C(CCCC3)C2=O)c(F)cc1Cl", "outcome": "inactive"},
      {"smiles": "Cc1nn(C)c(Oc2ccccc2)c1C=NOCc1ccc(C(=O)OC(C)(C)C)cc1", "outcome": "inactive"},
      {"smiles": "COc1c(Cl)ccc(Cl)c1C(=O)O", "outcome": "inactive"},
      {"smiles": "O=C(O)C1(C(=O)Nc2ccc(Cl)cc2Cl)CC1", "AC50": "32.3 µM (active)"},
      {"smiles": "CC(=O)[C@H]1CC[C@H]2[C@@H]3CCC4=CC(=O)CC[C@]4(C)[C@H]3CC[C@]12C", "outcome": "inactive"},
      {"smiles": "CCOC(=O)c1ccc(O)cc1", "outcome": "inactive"},
      {"smiles": "S=C(S)NCCNC(=S)S.[Mn+2].[S-]C([S-])=NCCN=C([S-])[S-].[Zn+2]", "outcome": "inactive"},
      {"smiles": "CCCOC(=O)NCCCN(C)C", "outcome": "inactive"},
      {"smiles": "CCOC(=O)NCCOc1ccc(Oc2ccccc2)cc1", "outcome": "inactive"},
      {"smiles": "c1ccc2[nH]c(-c3cscn3)nc2c1", "outcome": "inactive"},
      {"smiles": "C[C@]12CC[C@@H]3c4ccc(O)cc4C[C@@H](CCCCCCCCCS(=O)CCCC(F)(F)C(F)(F)F)[C@H]3[C@@H]1CC[C@@H]2O", "note": "(stereo not given in full)", "outcome": "inactive"},
      {"smiles": "N#CSCSc1nc2ccccc2s1", "outcome": "inactive"},
      {"smiles": "S=C([S-])NCCNC(=S)[S-].[Mn+2]", "outcome": "inactive"},
      {"smiles": "CCCCOCCOCCOCc1cc2c(cc1CCC)OCO2", "AC50": "28.3 µM (active)"},
      {"smiles": "O=C(Nc1ccc([N+](=O)[O-])cc1Cl)c1cc(Cl)ccc1O", "outcome": "inactive"},
      {"smiles": "Oc1ccc(C(c2ccc(O)cc2)C(Cl)(Cl)Cl)cc1", "outcome": "inactive"},
      {"smiles": "CCSC(=O)N(CC(C)C)CC(C)C", "outcome": "inactive"},
      {"smiles": "O=C(c1ccccc1)C1CCCCC1", "outcome": "inactive"},
      {"smiles": "CCN(Cc1c(F)cccc1Cl)c1c([N+](=O)[O-])cc(C(F)(F)F)cc1[N+](=O)[O-]", "outcome": "inactive"},
      {"smiles": "N[C@@H](Cc1cc(I)c(Oc2ccc(O)c(I)c2)c(I)c1)C(=O)O", "outcome": "inactive"}
    ]}
  ]
}
